In PubChem BioAssay (NCI):
This is part of a sample that, as a whole, favours compounds with a hit. Of some 79,000 tested, about 15% had one in any assay. Calls of active or inactive are those of the source. Rule as the data show it: active = growth inhibition above about 70%; inactive = the rest.

test: NCI Yeast Anticancer Drug Screen. Data for the rad50 strain (AID 155);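 also: 0% = growth of vehicle-only cultures of the same strain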; settings: S. cerevisiae rad50 strain growth inhibition; at 50.0 µM; stronger effect = higher value
Method in brief: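 Yeast carrying a defined DNA repair defect were exposed to test compounds, and growth was compared with vehicle-treated controls to give percent inhibition.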

**Q.** With `CN1C(=O)NC(c2ccc(Cl)cc2)(c2ccc(Cl)cc2)C1=O` as the compound, how does the growth inhibition read?
**A.** 44.9% (inactive)

**Q.** With `CCCOCc1cn[nH]n1` as the compound, how does the growth inhibition read?
**A.** -9.7% (inactive)

**Q.** For `NS(=O)(=O)c1cc(=O)[nH]c(=O)[nH]1`, which growth inhibition is on record?
**A.** -12.2% (inactive)

**Q.** With `O=C(O)C1CSC(c2ccccc2)N1` (stereo unspecified) as the compound, how does the growth inhibition read?
**A.** 1.95% (inactive)

**Q.** For `C=CCC(OC(C)=O)c1ccc(OC)c(OC)c1` (stereo unspecified), which growth inhibition is on record?
**A.** 11.3% (inactive)

**Q.** For `COc1cc(N)c2ncccc2c1Cl`, which growth inhibition is on record?
**A.** 17.6% (inactive)

**Q.** Which growth inhibition does the source give for `CC(=O)Oc1c(Cl)cccc1-c1ccccc1` here?
**A.** 35.3% (inactive)

**Q.** For `CC(C)C(C)(C)C(=O)C(C)(C)C(C)(C)C`, which growth inhibition is on record?
**A.** -12.2% (inactive)

**Q.** For `c1ccc2c(NCCCN3CCN(CCCNc4c5ccccc5nc5ccccc45)CC3)c3ccccc3nc2c1`, which growth inhibition is on record?
**A.** 23.9% (inactive)

**Q.** With `O=S(=O)(O)c1ccc(O)c(C2CCCCC2)c1` as the compound, how does the growth inhibition read?
**A.** -7.1% (inactive)

**Q.** Which growth inhibition does the source give for `Cc1ccc2nc(-c3ccc(N=Cc4ccccc4O)cc3)sc2c1` here?
**A.** 17.7% (inactive)

**Q.** With `CCCCCCCCCCCCCC/C=C\C(CC(=O)O)C(=O)O` (stereo unspecified) as the compound, how does the growth inhibition read?
**A.** 4.6% (inactive)

**Q.** Which growth inhibition does the source give for `OCCc1ccc(Cl)cc1` here?
**A.** 10.8% (inactive)

**Q.** For `CCOC(C=O)OCC`, which growth inhibition is on record?
**A.** 0.6% (inactive)

**Q.** With `Cc1ccc2nc(N)nnc2c1` as the compound, how does the growth inhibition read?
**A.** -5.9% (inactive)

**Q.** For `O=[n+]1ccn([O-])c2ccccc21`, which growth inhibition is on record?
**A.** 11.3% (inactive)
